High-throughput results from PubChem.
KDM5B inh: blocks human KDM5B histone demethylase activity | Q9UGL1 | KDM5B demethylase, FDH-coupled NADH fluorescence (FDH is formaldehyde dehydrogenase) | Potency, µM (top dose mostly 57.7 µM), most hits filed as inhibitors | 2.6% of 220,000 active | AID 1347165; active = well fitted inhibition curve with a large enough effect; also: 0% is about no effect; nearly all actives have a fitted effect of over 70% in size
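Here, H3K4me3 peptide (12.5 µM in substrate mix) is demethylated by KDM5BΔAP, 200 nM final, after 10 min compound exposure. Formaldehyde product is coupled through FDH (0.25 U/mL in mix) to NADH fluorescence; 30-min ΔRFU feeds dose-response curves.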
The depositor's hits bear a star; i = inactive. Many of the other results were omitted from the sample, so hits are more common in it than they were. Potency is read from the fitted curve at half-maximal effect.

SMILES | KDM5B inh
COc1ccccc1CC(=O)NC1CCN(c2cc(-c3ccccc3)[nH]n2)C1 (configuration not stated) | 15.8µM*
COC(=O)COCC(=O)N1Cc2[nH]cnc2C[C@H]1c1nc(-c2ccc(F)c(Cl)c2)no1 | i
COc1ccc(CN2CCn3c(nn(-c4ccc([N+](=O)[O-])cc4)c3=O)C2)cc1 | 31.6µM*
COc1cccc2cc(S(=O)(=O)c3cc(F)cc(F)c3)c(=O)oc12 | i
COC(=O)c1c(C)[nH]c(-c2ccccc2F)c1C1C(=O)Nc2ccccc21 (configuration not stated) | i
CCC(CC)NC(=O)c1cc(C(C)C)nc2c1cnn2C(C)C | i
CC(C)N1CC2CCC(C1)N2Cc1cccc(-c2ccc(F)cc2F)c1 | i
Cc1cccc(C(=O)NCc2ccc(C)s2)n1 | i
CCCCn1c(N)c(N(C)C(=O)C2Cc3ccccc3C(=O)O2)c(=O)[nH]c1=O (configuration not stated) | i
O=C(CC1C=CCC1)NCCc1cccs1 (configuration not stated) | i
COc1ccc(NC(=O)CN2CCN(c3nc(-c4ccco4)c4c(c3C#N)CCC4)CC2)cc1 | i
COc1cccc(C(=O)N[C@H]2[C@H](O)[C@H](O)C[C@@H]2c2cccnc2)c1 | i
O=C(NCc1nnc2ccc(-c3ccccc3)nn12)c1ccc[nH]c1=O | 28.2µM*
O=C1c2ccccc2NC(c2csc(-c3ccccc3)n2)N1C1CC1 (configuration not stated) | i
CN1CCN([C@H]2[C@@H]3OC[C@@H](O3)[C@@H](NCc3ccc(-c4ccccc4)cc3)[C@@H]2O)CC1 | i
